Bioassay records deposited in PubChem BioAssay by several laboratories.
Shown are actives, neighbours in structure and some others; about 3.4% of the full set was active somewhere.
PG9 Ab binder: PG9 antibody binding by small molecule. hit rate 0.43% among 360,000. TR-FRET gp120-PG9 antibody binding. AID 624416. inhibition, % at 6.7 µM; in the data active = inhibition above about 8.5%
HSF1 inh: HSF1 inhibition. activity change, negative = inhibition, % at 7.5 µM (by protocol). hit rate 0.77% among 300,000. NIH3T3-HGL HSE-luciferase, MG132-induced, luminescence 8 h; active compounds read low;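 active = more than half of replicate wells show activity change below -50%, luminescence cut by over half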;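 also: luciferase reports HSF-1 transcriptional activity via heat shock element; 0% = median of DMSO wells and -100% = zero luminescence signal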
SMARCA2 activ: increases SMARCA2 function in MMTV reporter cells; MG213 cells, MMTV-luciferase reporter, dexamethasone, overnight; activation, % at 9.1 µM; hit rate 1% among 370,000; in the data active = activation above about 7.8%;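 also: 0% = vehicle wells and 100% = reference activator wells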
FXN GAA850 act: frataxin GAA850 promoter activation; HEK293 lucGAA850 FXN promoter luciferase reporter, 24 h; percent of 10 µM SAHA response; activation, % at 6 µM; hit rate 0.56% among 360,000; AID 540364;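 active = activation above the average of all compounds screened plus 3 SD, cutoff fixed separately per campaign, cut at about 7.5% in these data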;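 also: 0% = DMSO wells and 100% = 10 µM SAHA wells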
AI-2 QS mod: modulates the Vibrio harveyi AI-2 quorum sensing system. Vibrio harveyi JMH597 AI-2 luminescence/OD600 ratio, 9 h; active compounds read low; strain lacks LuxN and CqsS sensors; 0 = neutral-control median. activity change, % at 7.5 µM. hit rate 0.4% among 300,000. AID 2094; in the data active = activity change below about -75%, passing the limit was not always enough;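 also: luminescence divided by OD600 gain over 9 h not by final OD600 alone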
HSP90 inh: blocks HSP90-mediated luciferase refolding in reticulocyte lysate; Rabbit reticulocyte lysate, luciferase refolding luminescence, 3 h; inhibition, % at 5.6 µM; hit rate 0.91% among 290,000; AID 1789;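 active = inhibition above the screen-wide mean plus 3 SD, computed separately per campaign, cut at about 16% in these data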;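 also: 0% = DMSO wells and 100% = 60 µM geldanamycin wells; inhibitors lower the luminescence because luciferase stays unfolded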
Starred values were filed as active, the others as inactive.

What do the screens show for `O=C(Cc1cccc(C(F)(F)F)c1)Nc1ccc(S(=O)(=O)N2CCCC2)cc1`?
PG9 Ab binder: 0; HSF1 inh: -2; SMARCA2 activ: -3; FXN GAA850 act: -1

How did CCNC(=O)N(C)[C@H]1C[C@@H](c2ccccc2)N(C(C)=O)C[C@H]1CO do in these assays?
PG9 Ab binder: -1; SMARCA2 activ: 5

Results for O=C1C(N2CCOCC2)=C(n2nnc3ccccc32)C(=O)c2ccccc21 ?
PG9 Ab binder: -10; HSF1 inh: 33; SMARCA2 activ: -8; FXN GAA850 act: -4; AI-2 QS mod: 31; HSP90 inh: 41*

What do the screens show for `C=CCn1c(COc2ccccc2)nnc1SCC(=O)Nc1ccc2c(c1)OCCO2`?
PG9 Ab binder: -1; HSF1 inh: 4; SMARCA2 activ: 1; FXN GAA850 act: -1; AI-2 QS mod: 1; HSP90 inh: -1

How did NS(=O)(=O)c1cccc(NC(=O)COC(=O)c2cc(Cl)ccc2[N+](=O)[O-])c1 do in these assays?
PG9 Ab binder: -1; HSF1 inh: 8; SMARCA2 activ: -4; FXN GAA850 act: 0; AI-2 QS mod: -79*; HSP90 inh: 2

Results for O=C(OCCN1CCN(C2CN(Cc3cn(Cc4ccccc4C(F)(F)F)nn3)S(=O)(=O)C2)CC1)c1cc2ccccc2o1 (stereo unspecified) ?
SMARCA2 activ: 2

What do the screens show for `Cc1ccc2[nH]cc(CCNC(=O)c3ccc4c(c3)OCO4)c2c1`?
PG9 Ab binder: -2; HSF1 inh: 5; SMARCA2 activ: -1; FXN GAA850 act: -1; AI-2 QS mod: -80*; HSP90 inh: -1

Results for COc1cc(C(c2c(C)[nH][nH]c2=O)c2c(C)[nH][nH]c2=O)cc(Br)c1OC ?
PG9 Ab binder: -3; HSF1 inh: 16; SMARCA2 activ: -1; FXN GAA850 act: 1; AI-2 QS mod: 8; HSP90 inh: -3

Results for CCS(=O)(=O)N1CCN(c2ccc([N+](=O)[O-])c(NC(C)c3ccccc3)c2)CC1 (stereo unspecified) ?
PG9 Ab binder: -3; HSF1 inh: 4; SMARCA2 activ: 0; FXN GAA850 act: 1; AI-2 QS mod: inconclusive; HSP90 inh: 1

How did Cc1nc2sc3c(NCc4ccco4)ncnc3c2c2c1COC(C)(C)C2 do in these assays?
PG9 Ab binder: -1; HSF1 inh: -89*; SMARCA2 activ: 2; FXN GAA850 act: -2; AI-2 QS mod: 24; HSP90 inh: 2

Results for Nc1ccccc1SC(CC(=O)c1ccccc1)c1cccc([N+](=O)[O-])c1 (stereo unspecified) ?
PG9 Ab binder: -1; SMARCA2 activ: 1; FXN GAA850 act: 11*

How did CCCC(=O)NC(c1ccccc1OC)c1ccc2cccnc2c1O (stereo unspecified) do in these assays?
HSF1 inh: -2; FXN GAA850 act: -12; AI-2 QS mod: -22; HSP90 inh: 24*

What do the screens show for `Cc1occc1C(=O)Nc1cc(C(F)(F)F)ccc1Cl`?
PG9 Ab binder: 3; HSF1 inh: -65*; SMARCA2 activ: -2; FXN GAA850 act: 1; AI-2 QS mod: 3; HSP90 inh: -3

What do the screens show for `Cc1ccc(S(=O)(=O)N2CCCC(C(=O)Nc3c(C)n(C)n(-c4ccccc4)c3=O)C2)cc1` (stereo unspecified)?
SMARCA2 activ: -2

Results for Cc1n[nH]c(=S)n1/N=C/c1ccccc1OCc1ccc(Cl)cc1 ?
PG9 Ab binder: -2; HSF1 inh: 23; SMARCA2 activ: 0; FXN GAA850 act: 8.3*; AI-2 QS mod: 2; HSP90 inh: -7

What do the screens show for `Cc1cc(C(=O)COC(=O)c2ccc(Cl)c(S(N)(=O)=O)c2)c(C)n1CC1CCCO1` (stereo unspecified)?
PG9 Ab binder: -1; HSF1 inh: -57*; SMARCA2 activ: -2; FXN GAA850 act: -5; AI-2 QS mod: 21

What do the screens show for `COc1cccc(C(=O)N[C@H](C(=O)N2CCC[C@H]2C(=O)NCc2ccccc2)C2CCCCC2)c1`?
PG9 Ab binder: -1; SMARCA2 activ: -4

What do the screens show for `O=C(COC(=O)Cc1c(Cl)cccc1Cl)Nc1ccc(OC(F)(F)F)cc1`?
PG9 Ab binder: -2; HSF1 inh: -84*; SMARCA2 activ: 0; FXN GAA850 act: 2; AI-2 QS mod: 7; HSP90 inh: -4

Results for C=CCn1c(C)cc(C(=O)COC(=O)c2cncc(Br)c2)c1C ?
PG9 Ab binder: 1; SMARCA2 activ: 3; FXN GAA850 act: 3

How did Cc1noc(C)c1COc1ccc(C(=O)OCC(=O)Nc2c(C)n(C)n(-c3ccccc3)c2=O)cc1 do in these assays?
PG9 Ab binder: 2; HSF1 inh: -56*; SMARCA2 activ: 1; FXN GAA850 act: 3; AI-2 QS mod: 12; HSP90 inh: -2

Results for COc1cccc(N(CC(=O)N2CCN(C)CC2)S(=O)(=O)c2ccc(C)cc2)c1 ?
PG9 Ab binder: 1; HSF1 inh: -85*; SMARCA2 activ: 0; FXN GAA850 act: -3; AI-2 QS mod: 30; HSP90 inh: -3

Results for O=C(NNC(=S)Nc1ccccc1)NNC(=S)Nc1ccccc1 ?
PG9 Ab binder: 0; HSF1 inh: -2; SMARCA2 activ: 2; FXN GAA850 act: 1; AI-2 QS mod: 14; HSP90 inh: -2

How did O=C(NCCN1CCC(Cc2ccccc2)CC1)C1CCCN(S(=O)(=O)c2ccccc2[N+](=O)[O-])C1 (stereo unspecified) do in these assays?
SMARCA2 activ: -6

How did COc1cccc(CNC(=O)[C@H]2CCCN2C(=O)[C@H]2CCCN2C(=O)c2cccc(OC)c2)c1 do in these assays?
PG9 Ab binder: 0; SMARCA2 activ: -3

What do the screens show for `O=[N+]([O-])c1c(Nc2cccc(O)c2)cc(Cl)c2nonc12`?
PG9 Ab binder: 2; HSF1 inh: 163; SMARCA2 activ: -11; FXN GAA850 act: 1; AI-2 QS mod: -219*; HSP90 inh: 0

Results for COc1cccc(N2C(=O)N(c3ccccc3)C3CS(=O)(=O)CC32)c1 (stereo unspecified) ?
PG9 Ab binder: -1; HSF1 inh: -84*; SMARCA2 activ: 0; FXN GAA850 act: 5; AI-2 QS mod: 27; HSP90 inh: -2

How did COc1ccc(/C=C(\CC(=O)O)c2nc3ccccc3s2)cc1O do in these assays?
PG9 Ab binder: -2; HSF1 inh: -3; SMARCA2 activ: -4; FXN GAA850 act: 0; AI-2 QS mod: 23; HSP90 inh: -1

What do the screens show for `N/C(=N\OC(=O)COc1ccccc1)c1ccncc1`?
PG9 Ab binder: 2; HSF1 inh: 4; SMARCA2 activ: 1; FXN GAA850 act: 2; AI-2 QS mod: -47; HSP90 inh: 4

Results for CN(C)c1ccc(NS(=O)(=O)c2cc(Cl)ccc2Cl)cc1 ?
PG9 Ab binder: -1; HSF1 inh: -56*; SMARCA2 activ: 2; FXN GAA850 act: 2; AI-2 QS mod: 15; HSP90 inh: -1

Results for C/C(=N\OCC(=O)Nn1c(=O)[nH]c2ccccc2c1=O)c1cccs1 ?
PG9 Ab binder: 5; HSF1 inh: -58*; SMARCA2 activ: -3; FXN GAA850 act: 1; AI-2 QS mod: 8; HSP90 inh: -1

What do the screens show for `Cc1cccc(NC(=O)CCN2CC(C)OC(C)C2)c1` (stereo unspecified)?
PG9 Ab binder: -1; HSF1 inh: 3; SMARCA2 activ: 1; FXN GAA850 act: 2; AI-2 QS mod: 18; HSP90 inh: -2
